Laboratory results from PubChem BioAssay AID1851 (National Center for Advancing Translational Sciences (NCATS), 2009).
Where “and” joins values, the source holds several entries; their conditions need not be identical. Equal values may be shown once. The whole screen tested about 16,000 compounds, of which about 5,700 (36%) were called active. About 24% were inconclusive and are not listed. Some of the results follow. Unmarked numbers belong to inactive results. Calls follow the shape of the dose curve; as a rule, active = well fitted curve in the direction sought with a large enough effect; inconclusive = small, poorly fitted or top-dose-only effect, or effect the other way; inactive = no such curve, though single readings can be large or run the other way.

The compounds below were run against Cytochrome P450 1A2 (Homo sapiens) (UniProt P05177) (assay: Cytochrome panel assay with activity outcomes). Conditions: recombinant CYP, pro-luciferin dealkylation, luminescence, p450-cyp1a2; series mostly up to 57.1 µM.
Cytochrome P450 1A2 (Homo sapiens), sequence (P05177 whole entry, looked up): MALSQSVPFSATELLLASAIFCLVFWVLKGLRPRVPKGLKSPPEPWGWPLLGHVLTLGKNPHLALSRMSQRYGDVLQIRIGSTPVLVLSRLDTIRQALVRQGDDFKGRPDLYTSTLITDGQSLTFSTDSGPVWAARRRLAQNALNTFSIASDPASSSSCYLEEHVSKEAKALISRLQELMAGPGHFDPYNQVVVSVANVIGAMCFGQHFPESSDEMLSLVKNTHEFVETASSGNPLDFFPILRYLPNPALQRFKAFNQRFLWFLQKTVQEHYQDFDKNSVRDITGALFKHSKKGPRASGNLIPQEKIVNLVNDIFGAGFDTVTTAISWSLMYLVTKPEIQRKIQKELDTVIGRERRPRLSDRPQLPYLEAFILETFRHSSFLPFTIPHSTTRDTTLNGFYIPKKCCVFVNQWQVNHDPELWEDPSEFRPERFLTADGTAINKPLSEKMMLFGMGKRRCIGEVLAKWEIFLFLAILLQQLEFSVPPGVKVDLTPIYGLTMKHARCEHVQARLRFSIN
% is scaled to controls: 0 for no effect and ±100 for the full control effect.

SMILES	activity, negative = inhibition	AC50
COCCCN1C(=O)C(=O)/C(=C(/O)c2ccc(OC(C)C)c(C)c2)C1c1ccncc1 (stereo unspecified)	15.5% [at 11.4 µM]	
Cc1cccc(C)c1NC(=O)CS(=O)CC(=O)NCCCc1ccccc1 (stereo unspecified)		inactive
COc1ccc(CCNC(=O)CCN2C(=O)COc3ccc(C)cc32)cc1OC		inactive
O=c1n(-c2ccccc2)c(=O)n2n1CC[C@H]1/C(=N\OC[C@@H](O)COCc3ccco3)[C@H]3O[C@@H]3[C@@H](O)[C@@H]12	-3.26% [at 11.4 µM] and -7.74% [at 11.4 µM]	
COc1cccc(C2C3(C#N)C(N)=NC(OC)(OC)C23C#N)c1 (stereo unspecified)		inactive
Cc1cnc(CNc2ccnc(-c3ccccc3C)n2)cn1		12.6 µM (active)
CCCc1c(-c2ccc(O)cc2)nn(-c2ccc(O)cc2)c1-c1ccc(O)cc1		20 µM (active)
CCC(C)(C)c1ccc(Oc2cccc(C(=O)O)c2)cc1	-13.7% [at 11.4 µM]	
O=C(O)CCC(=O)N1CCc2cc(S(=O)(=O)NCc3cccs3)ccc21		inactive
CC(=O)OCC(=O)[C@@]1(O)[C@H](C)C[C@@H]2[C@H]3CCC4=CC(=O)C=C[C@]4(C)[C@]3(F)[C@@H](O)C[C@@]21C		inactive
C/C(CC(=O)Nc1cc(C)ccn1)=N\NC(=O)COc1cccc(C)c1		14.1 µM (active)
COCCn1c(=O)c(-c2ccc(OC)cc2)nc2cnc(N3CCNCC3)nc21		6.31 µM (active)
CC(C)Nc1cc(C(F)(F)F)nc(-c2ccccn2)n1		1.58 µM (active)
Cn1cnnc1SCC(=O)n1c2ccccc2c2ccccc21		0.0501 µM (active)
Cc1cccc(Oc2ncnc3onc(C)c23)c1C		17.8 µM (active)
O=C(CSc1ccccn1)Nc1nc2ccc(Br)cc2s1		2.51 µM (active)
CC(=O)Nc1cc(C(F)(F)F)ccc1Oc1cccc(Br)c1		10 µM (active)
Cn1c(=O)n(CCC(=O)O)c2ccccc21		inactive
COc1cccc(NC(=O)CSc2nc3c(c(-c4ccco4)c2C#N)CCCC3)c1		inactive
O=C(c1ccco1)N1CCC2(CC1)CCN(C(c1ccccc1)c1ccccc1)CC2		inactive
CC[C@H](C)C(=O)O[C@@H]1C[C@H](C)C=C2C=C[C@H](C)[C@@H](CC[C@H]3C[C@@H](O)CC(=O)O3)[C@H]21	-9.48% [at 25.6 µM]	

SMILES	activity, negative = inhibition	AC50
O=C(CSc1n[nH]c(-c2ccccc2O)n1)N1CCCc2ccccc21		2 µM (active)
Cc1nc2c(O)cccc2c(=O)[nH]1		15.8 µM (active)
O=C(COC(=O)c1cccc(S(=O)(=O)N2CCN(c3ccccc3)CC2)c1)NCc1ccco1		inactive
C/C(=N\N1CCN(C2c3ccccc3-c3ccccc32)CC1)c1cccnc1		12.6 µM (active)
CC(C)(C)C(=O)N1CCC(O)(CS(=O)(=O)Cc2ccc(Cl)cc2)CC1		inactive
CN[C@@H]1[C@H](O[C@H]2[C@@H](O[C@@H]3[C@@H](O)[C@@H](O)[C@@H](N=C(N)N)[C@@H](O)[C@@H]3N=C(N)N)O[C@@H](C)[C@]2(O)CO)O[C@H](CO)[C@@H](O)[C@@H]1O	-4.23% [at 25.6 µM]	
COc1ccc([C@@H]2CNC(=O)C2)cc1OC1CCCC1		3.16 µM (active) and 3.98 µM (active)
O=C(O)c1nn(-c2ccccc2)ccc1=O		inactive
O=[N+]([O-])c1cc2c(cc1C=Nc1ccccc1)OCO2		2.82 µM (active)
COc1ccc(-c2nnc(-c3ccc(OCC(C)C)cc3)o2)cc1		inactive
Cc1ccccc1-c1nc(-c2ccc(NC(=O)c3cccs3)cc2)no1		14.1 µM (active)
Cc1cnc(CNc2nc(-c3ccc(N(C)C)cc3)nc3ccccc23)cn1		3.16 µM (active)
COc1cc2c3cc1Oc1cc(ccc1O)C[C@@H]1c4c(cc(OC)c(O)c4Oc4ccc(cc4)C[C@H]3[N+](C)(C)CC2)CC[N+]1(C)C	-5.47% [at 11.4 µM]	
CSc1nc(C)c2c(n1)N(c1ccc(C(F)(F)F)cc1)CC2		0.316 µM (active)
COc1cc(C2C(C#N)=C(N)N(Nc3ccccc3)C3=C2C(=O)CC(C)(C)C3)ccc1OCc1ccccc1 (stereo unspecified)		inactive
COc1ccccc1CNc1ncnc2ccc(-c3ccccc3C#N)cc12		1.26 µM (active)
CCC(C)Nc1nc(OCC(F)(F)F)nc(OCC(F)(F)F)n1 (stereo unspecified)		10 µM (active)
CN1CCN(c2ccnc(-c3ccoc3)n2)CC1		12.6 µM (active)
COc1ccc(/C=C(/C(=O)Nc2ccccc2C(=O)NC(C)C)c2ccccc2)cc1		15.8 µM (active)
C#CCCCC(=S)Nc1ccccc1		12.6 µM (active)
OC[C@@H]1O[C@@H](n2cnc3c(N[C@@H]4C[C@@H]5CC[C@H]4C5)ncnc32)[C@@H](O)[C@H]1O		inactive

SMILES	activity, negative = inhibition	AC50
CC(C)NC(=O)N1CCC2(CC1)CCN(C(=O)c1ccncc1)CC2		inactive
COc1ccc2oc(=O)c(C(=O)Oc3ccc(NC(C)=O)cc3)cc2c1		inactive
O=C1CC(N2CCN(CCc3ccccn3)CC2)C(=O)N1c1ccc(Cl)cc1 (stereo unspecified)		inactive
Nc1nc(-c2cc(-c3cccc4ccccc34)nc(N)n2)cc(-c2cccc3ccccc23)n1	-4.4% [at 2.29 µM]	
COc1ccc(OC)c(NC(=O)c2c3c(nc4ccccc24)CCC3)c1		12.6 µM (active)
Cc1noc2ncnc(Oc3ccc4ccccc4c3)c12		8.91 µM (active)
CN(C)/C=C/C(=O)c1ccc(Cl)cc1		4.47 µM (active)
c1ccc(SCCc2ccncc2)cc1		447 nM (active) and 200 nM (active)
CCCNC(=O)CC(NS(=O)(=O)c1ccc(Cl)cc1)c1ccco1 (stereo unspecified)		inactive
COc1ccc(C[C@H](N)C(=O)N[C@@H]2[C@H](O)[C@H](n3cnc4c(N(C)C)ncnc43)O[C@@H]2CO)cc1		inactive
Cn1cc(/C=C2/SC(=O)N(CC(=O)Nc3ccc4c(c3)OCO4)C2=O)c2ccccc21		inactive
CCOC(=O)CN(c1ccccn1)S(=O)(=O)c1ccccc1		14.1 µM (active)
O=S(=O)(c1ccccc1)N1CCC[C@@]2(CCN(C(c3ccccc3)c3ccccc3)C2)C1		inactive
COc1ccc2c3c([nH]c2c1)[C@H]1C[C@@H]2[C@@H](C[C@@H](O)[C@H](OC)[C@H]2C(=O)O)CN1CC3	-1.02% [at 11.4 µM]	
Cc1cccc(NC(=O)CCCN2C(=O)c3cccc4cccc(c34)C2=O)c1		6.31 µM (active)
CO[C@H]1COC(=O)[C@@H](Cc2ccccc2)NC(=O)[C@@H](C)COC(=O)C/C=C\[C@@H]1C	-3.6% [at 11.4 µM]	
CSc1nnc(-c2ccc(Cl)cc2Cl)o1		2.51 µM (active)
C[C@@H]1[C@H]2CC[C@@H]3[C@@H]4CC=C5C[C@@H](N(C)C)CC[C@]5(C)[C@@H]4CC[C@@]32CN1C	6.72% [at 25.6 µM]	
Nc1ncnc2c1ncn2[C@@H]1O[C@@H](C(=O)NC2CC2)[C@H](O)[C@@H]1O		inactive
